# Screening data (PubChem)
# The list is not random: actives were taken first. Their share in the collection is about 1.8%.
# MEP2-GFP yeast = modulators of TOR pathway MEP2-GFP in S. cerevisiae. S. cerevisiae MEP2-GFP strain, flow cytometry GFP, 3 h; 100% = DMSO control level. GFP response vs DMSO, % at 10 µM. 330,000 compounds, 0.51% hits;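 active = GFP response versus DMSO above a set limit, roughly screen mean plus 3 SD, cut at about 180% in these data; inconclusive = fewer than 70 cells counted for a yeast strain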;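 note: median GFP fluorescence of the barcode-gated MEP2-GFP cells per well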
# CIT2 TOR yeast = yeast TOR pathway CIT2-GFP modulation; AID 2029; S. cerevisiae CIT2-GFP strain, flow cytometry, 3 h; 100 means same as DMSO wells; GFP response vs DMSO, % at 10 µM; 320,000 compounds, 0.065% hits;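 active = GFP response relative to DMSO above a set limit, near the screen mean plus 3 SD, cut at about 150% in these data; inconclusive = Fewer than 70 cells measured for a yeast strain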;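 note: ratio of well median GFP fluorescence to mean of DMSO wells on the plate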
# LAP4-GFP MLPCN = modulators of TOR pathway LAP4-GFP in S. cerevisiae | S. cerevisiae LAP4-GFP multiplex, flow cytometry GFP, 3 h; median GFP as percent of DMSO wells | GFP response vs DMSO, % at 10 µM | 320,000 compounds, 0.34% hits | AID 2023;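 active = GFP response vs DMSO above a set limit, about the screen mean plus 3 SD, cut at about 150% in these data; inconclusive = under 70 cell events counted for the yeast strain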
# RPL19A TOR yeast = modulators of TOR pathway RPL19A-GFP in S. cerevisiae | S. cerevisiae RPL19A-GFP strain, flow cytometry, 3 h; stronger effect = lower value | percent response vs DMSO, % at 10 µM | 330,000 compounds, 0.3% hits | AID 2025;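 active = percent response vs DMSO below 50%; inconclusive = fewer than 70 events counted for the yeast strain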;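 note: median channel GFP fluorescence of the barcoded RPL19A-GFP strain; ratio of sample median GFP to plate DMSO average so 100% = DMSO; lower means less RPL19A-GFP as with rapamycin TOR inhibition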
# AGP1-GFP MLPCN = modulators of TOR pathway AGP1-GFP in S. cerevisiae; S. cerevisiae AGP1-GFP multiplex flow cytometry, 3 h; GFP as percent of DMSO wells; GFP response vs DMSO, % at 10 µM; 320,000 compounds, 0.02% hits; AID 2066;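 active = GFP response relative to DMSO above a set limit, near screen average plus 3 SD, cut at about 150% in these data; inconclusive = fewer than 70 cells counted for the yeast strain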;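 note: median GFP channel fluorescence of the gated AGP1 strain per well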
# Myeloid diff 2 = myeloid differentiation induction. 360,000 compounds, 1% hits. ER-HoxA9 myeloid progenitors, lysozyme-GFP differentiation, flow cytometry. calls only at 10 µM;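 active = normalized GFP-positive differentiation at or above the plate's own cutoff, the solvent-only control mean plus 3 SD; inconclusive = no clear call, values can overlap the other calls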;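 note: cells exposed to compound for four days before flow analysis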
# LAP4 cherry2 = second confirmation of modulators of TOR reporter LAP4-GFP in yeast. AID 2621. 590 compounds, 20% hits. S. cerevisiae LAP4-GFP strain, flow cytometry GFP, 3 h. shares compounds with LAP4-GFP MLPCN. GFP response vs DMSO, % at 10 µM;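 active = GFP signal as percent of the solvent control above about 150%, meaning raised reporter expression, limit read from the data; inconclusive = fewer than 70 cells counted in the well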;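 note: ratio of well median GFP fluorescence to plate DMSO mean so 100% = DMSO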
# MEP2-GFP pick2 = yeast MEP2-GFP modulation, second cherry pick. AID 2622. GFP response vs DMSO, % at 10 µM. S. cerevisiae MEP2-GFP strain, flow cytometry GFP, 3 h. shares compounds with LAP4-GFP MLPCN. 590 compounds, 10% hits;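 active = GFP signal above 150% of the solvent control wells, that is a rise of more than half; inconclusive = fewer than 70 yeast cells counted in the well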;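 note: median channel GFP fluorescence of all gated yeast cells per well; ratio of median GFP to plate DMSO average so 100% = DMSO level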
# RPL19A-GFP pick2 = second confirmation of modulators of TOR reporter RPL19A-GFP in yeast; shares compounds with LAP4-GFP MLPCN; S. cerevisiae RPL19A-GFP strain, flow cytometry GFP, 3 h; stronger effect = lower value; 100% means same as DMSO wells; GFP response vs DMSO, % at 10 µM; 590 compounds, 3% hits;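 active = under 65% GFP response relative to DMSO; inconclusive = yeast strain with under 70 measured events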;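 note: median GFP channel fluorescence per well over the all cells gate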
# CIT2 GFP CP2 = second confirmation of modulators of TOR reporter CIT2-GFP in yeast; shares compounds with LAP4-GFP MLPCN; S. cerevisiae CIT2-GFP strain, flow cytometry GFP, 3 h; DMSO control wells read 100%; GFP response vs DMSO, % at 10 µM; 590 compounds, 8% hits;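 active = GFP response vs DMSO above about 150%, limit read from the data; inconclusive = fewer than 70 events counted for a yeast strain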;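 note: median green fluorescence per well over all gated yeast cells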
# AGP1 GFP CP2 = yeast AGP1-GFP TOR reporter modulation, second cherry pick; shares compounds with LAP4-GFP MLPCN; S. cerevisiae AGP1-GFP strain, flow cytometry GFP, 3 h; percent response vs DMSO, % at 10 µM; 590 tested, under 10 active; AID 2643;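 active = over 150 percent of DMSO response; inconclusive = yeast strain measured with under 70 events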;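 note: median GFP channel fluorescence over all cells without mother daughter split; sample median GFP divided by mean DMSO control so 100% equals DMSO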
# s288c autofluor = compound is autofluorescent in yeast s288c cells | AID 2757 | 610 tested, under 10 active | shares compounds with LAP4-GFP MLPCN | fluorescence change (kMESF span) at 33 µM | S. cerevisiae s288c, 520 nm autofluorescence, flow cytometry, 3 h; stronger effect = higher value; zero means same as solvent-only cells;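 active = fluorescence span over the dose series, or activity score, above about 33, limit read from the data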
# Yeast autofl DR = yeast s288c autofluorescence artifact in dose response | 110 tested, under 10 active | fluorescence change (span) at 33 µM | AID 488829 | S. cerevisiae s288c parental, compound autofluorescence, flow cytometry, 3 h | shares compounds with LAP4-GFP MLPCN;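 active = fluorescence change span, or the activity score built from it, above 25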
# TORC1 bypass = wildtype yeast growth loss with TORC1 bypass cells unaffected. shares compounds with LAP4-GFP MLPCN. S. cerevisiae BY4741 spot growth rating, 48-72 h; stronger effect = lower value. growth rating (0-3) at 30 µM. 120 tested, under 10 active;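 active = growth rating at most 1 for wild type yeast while the TORC1 bypass strain still grows fully, rated 3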
# Numbers without * were called inactive; i = inactive; ? = inconclusive; . = no result shown; + = active, no number.
SMILES,MEP2-GFP yeast,CIT2 TOR yeast,LAP4-GFP MLPCN,RPL19A TOR yeast,AGP1-GFP MLPCN,Myeloid diff 2,LAP4 cherry2,MEP2-GFP pick2,RPL19A-GFP pick2,CIT2 GFP CP2,AGP1 GFP CP2,s288c autofluor,others
COc1ccc(N2C(=O)CCC(C(=O)c3ccccc3)=C2C)cc1,102,97,102,93,96,i,.,.,.,.,.,.,
N#Cc1cc([N+](=O)[O-])c(-n2nnc3ccccc32)c([N+](=O)[O-])c1,93,85,206*,87,93,i,.,.,.,.,.,-0.2,
COc1ccc(-c2n[nH]c(C)c2-c2ccc(Cl)cc2)c(O)c1,78,74,118,55,49,i,112,103,92,88,88,.,
N/C(=N\OC(=O)c1ccccc1Cl)c1ccc(Cl)cc1,104,169*,143,88,79,i,.,.,.,.,.,0.9,
C[C@H](NC(=O)c1nc[nH]c1C(=O)N1CCN(c2ccccc2)CC1)C(=O)OCc1ccccc1,90,65,114,90,71,i,.,.,.,.,.,.,
COc1ccc(NC(=O)CN(C)C(=O)C2(c3ccccc3)CCCC2)cc1,99,83,152*,82,112,i,99,98,98,108,99,.,
CN(C)c1ccc(CNC(=O)C2CCN(S(=O)(=O)c3ccc4c(c3)CCC(=O)N4)CC2)cc1,98,100,96,99,103,i,.,.,.,.,.,.,
Clc1ccc(-c2csc3ncnc(Cl)c23)cc1,93,112,95,104,94,i,.,.,.,.,.,.,
CCS(=O)(=O)N1CCN(S(=O)(=O)c2ccc(S(=O)(=O)NC3CC3)cc2)CC1,104,103,95,107,101,i,.,.,.,.,.,.,
CC(=O)N1CCc2cc(S(=O)(=O)CCC(=O)NCCc3ccc(C)cc3)ccc21,100,93,91,100,99,i,.,.,.,.,.,.,
CCOC(=O)C1CCN(C(=O)N2CCOCC2)CC1,88,90,98,94,94,i,.,.,.,.,.,.,
O=C(Oc1oc(-c2ccco2)nc1C=Nc1ccc(Cl)cc1)c1ccco1,96,102,230*,91,82,i,.,.,.,.,.,0.21,
Cn1c(N2CCC(C(N)=O)CC2)nc2c1c(=O)n(Cc1ccc(Cl)cc1)c(=O)n2C,104,96,103,96,101,i,.,.,.,.,.,.,
CCOc1ccc(C(=O)NCC(c2cccs2)N2CCOCC2)cc1 (stereo unspecified),101,113,99,100,99,i,.,.,.,.,.,.,
O=C(CC12CC3CC(CC(C3)C1)C2)NCCN1CCOCC1,103,101,101,99,100,i,.,.,.,.,.,.,
CCN(CC(=O)Nc1cc(S(=O)(=O)N2CCOCC2)ccc1Cl)Cc1ccccc1,790*,754*,670*,215,229*,i,96,93,99,103,97,-0.1,
COc1ccc(C2c3cc(OC)c(OC)cc3CCN2C2CC(=O)N(c3ccccc3)C2=O)cc1OC (stereo unspecified),100,91,94,96,.,i,.,.,.,.,.,.,
COc1ccc(-c2cc(C(F)F)n3ncc(C(=O)NCC4CCCO4)c3n2)cc1 (stereo unspecified),93,174*,89,92,73,i,99,100,100,106,96,.,
Cc1cc(Br)ccc1SCC(=O)OCC(=O)NC(C)c1ccccc1 (stereo unspecified),119,109,130,96,115,i,.,.,.,.,.,.,
Cc1ccc(Cl)cc1NC(=O)CN1C(=O)NC(C)(C2CC2)C1=O (stereo unspecified),108,99,151*,84,102,i,102,103,99,106,102,.,
COc1ccc(C(=O)NC(=S)NNC(=O)c2cnccn2)cc1,111,90,241*,105,87,?,.,.,.,.,.,1,Yeast autofl DR=0.49;TORC1 bypass=3
Cc1ccc(-c2ccc(C(=O)Nc3cccc(F)c3)o2)c2ccccc12,93,80,171*,99,80,i,104,115,99,100,99,.,
Cc1ccc(/C=c2\sc3nc(-c4cccs4)nn3c2=O)o1,149,125,174*,103,104,i,.,.,.,.,.,1.4,
CCCCc1c(-c2ccc(OC)c(OC)c2)ncn1CCc1ccccc1OC,.,.,.,.,.,i,.,.,.,.,.,.,
CC(C)c1cc(-c2cc(C(=O)Nc3ccccc3)on2)nc(NC2CCCC2)n1,90,88,110,97,88,i,101,105,99,89,99,.,
Oc1c(I)cc(I)c2cccnc12,111,148,238*,100,96,?,167*,147,82,113,94,1.2,Yeast autofl DR=0.9;TORC1 bypass=3
O=c1c(-c2ccc(Cl)cc2)[n+]([O-])c2ccccc2n1O,111,79,165*,60,49,i,.,.,.,.,.,1.6,
O=C(c1cc2ccccc2oc1=O)N(Cc1cccs1)C1CCS(=O)(=O)C1 (stereo unspecified),95,101,109,97,101,i,.,.,.,.,.,.,
